The record followed here is article PMC7862700, “An all-to-all approach to the identification of sequence-specific readers for epigenetic DNA modifications on cytosine”.

What all share (assay): DAPPL (digital affinity profiling via proximity ligation, sequencing); 10 mM Tris-HCl pH 7.5, 50 mM NaCl, 1 mM DTT, 4% glycerol, room temperature, 30 min; GST-TFs on glutathione beads, 16-mer random dsDNA library, 0.1% formaldehyde crosslink after washing; high values mean tight binding
One test concerns the target T1, FLI1 (Homo sapiens, UniProt Q01543 1-452).
T1 sequence: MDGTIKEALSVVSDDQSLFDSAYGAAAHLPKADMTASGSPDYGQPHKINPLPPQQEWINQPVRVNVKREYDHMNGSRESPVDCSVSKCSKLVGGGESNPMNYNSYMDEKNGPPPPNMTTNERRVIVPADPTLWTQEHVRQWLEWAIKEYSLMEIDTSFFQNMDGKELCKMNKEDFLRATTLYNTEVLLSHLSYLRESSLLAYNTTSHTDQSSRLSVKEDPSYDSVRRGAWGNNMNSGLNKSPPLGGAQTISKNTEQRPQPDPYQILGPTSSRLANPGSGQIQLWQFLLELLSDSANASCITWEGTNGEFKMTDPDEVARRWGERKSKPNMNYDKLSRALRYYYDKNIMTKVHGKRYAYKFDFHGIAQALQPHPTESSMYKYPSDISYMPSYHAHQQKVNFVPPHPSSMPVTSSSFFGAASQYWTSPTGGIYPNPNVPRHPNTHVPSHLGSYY
The conditions noted are these: protein: recombinant; tags: N-terminal GST; dsDNA, one strand shown. The gist of the method:
(§1)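 Binding signal is given per hexamer as its read frequency for a factor divided by its frequency in the tag-only sample. GST-fused human transcription factors were expressed in yeast, captured on glutathione beads, barcoded with DNA and pooled with that sample, then incubated with 200 nmole of a 16-mer random double-stranded DNA library in Tris/NaCl/DTT/glycerol buffer for 30 min at room temperature. The pools were then washed, crosslinked, proximity-ligated, amplified by PCR and sequenced on an Illumina NextSeq500.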

The target in another test is T2, ELK1 (Homo sapiens, UniProt P19419 1-428).
T2 sequence: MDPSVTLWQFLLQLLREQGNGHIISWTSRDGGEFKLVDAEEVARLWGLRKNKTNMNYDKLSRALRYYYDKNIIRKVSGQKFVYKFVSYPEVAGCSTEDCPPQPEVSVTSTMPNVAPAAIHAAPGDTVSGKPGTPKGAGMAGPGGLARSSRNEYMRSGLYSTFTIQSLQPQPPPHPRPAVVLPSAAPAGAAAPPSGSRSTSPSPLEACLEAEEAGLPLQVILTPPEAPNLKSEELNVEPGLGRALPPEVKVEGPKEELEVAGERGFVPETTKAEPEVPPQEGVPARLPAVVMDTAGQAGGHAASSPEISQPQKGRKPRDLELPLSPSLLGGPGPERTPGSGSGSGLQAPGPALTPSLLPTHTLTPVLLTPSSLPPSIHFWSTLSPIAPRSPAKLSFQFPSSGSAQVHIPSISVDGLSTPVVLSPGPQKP
The conditions noted are these: protein: recombinant; tags: N-terminal GST; dsDNA, one strand shown. The gist of the method:
as §1

In the next test the target is T3, GABPA (Homo sapiens, UniProt Q06546 1-454).
T3 sequence: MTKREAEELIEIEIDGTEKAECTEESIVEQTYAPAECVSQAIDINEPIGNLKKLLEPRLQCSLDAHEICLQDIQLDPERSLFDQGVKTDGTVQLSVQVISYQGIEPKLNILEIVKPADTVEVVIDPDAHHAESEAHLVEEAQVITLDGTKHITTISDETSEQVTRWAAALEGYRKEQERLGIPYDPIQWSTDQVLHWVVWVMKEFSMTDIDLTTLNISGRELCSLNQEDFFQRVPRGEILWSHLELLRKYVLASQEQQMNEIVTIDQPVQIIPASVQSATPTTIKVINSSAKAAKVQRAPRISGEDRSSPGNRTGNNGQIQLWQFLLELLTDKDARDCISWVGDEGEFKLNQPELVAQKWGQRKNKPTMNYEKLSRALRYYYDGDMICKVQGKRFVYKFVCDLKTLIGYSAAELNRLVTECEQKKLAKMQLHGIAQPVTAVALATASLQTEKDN
The conditions noted are these: protein: recombinant; tags: N-terminal GST; dsDNA, one strand shown. The gist of the method:
as §1

A further test deals with T4, ERG (Homo sapiens, UniProt P11308 1-479).
T4 sequence: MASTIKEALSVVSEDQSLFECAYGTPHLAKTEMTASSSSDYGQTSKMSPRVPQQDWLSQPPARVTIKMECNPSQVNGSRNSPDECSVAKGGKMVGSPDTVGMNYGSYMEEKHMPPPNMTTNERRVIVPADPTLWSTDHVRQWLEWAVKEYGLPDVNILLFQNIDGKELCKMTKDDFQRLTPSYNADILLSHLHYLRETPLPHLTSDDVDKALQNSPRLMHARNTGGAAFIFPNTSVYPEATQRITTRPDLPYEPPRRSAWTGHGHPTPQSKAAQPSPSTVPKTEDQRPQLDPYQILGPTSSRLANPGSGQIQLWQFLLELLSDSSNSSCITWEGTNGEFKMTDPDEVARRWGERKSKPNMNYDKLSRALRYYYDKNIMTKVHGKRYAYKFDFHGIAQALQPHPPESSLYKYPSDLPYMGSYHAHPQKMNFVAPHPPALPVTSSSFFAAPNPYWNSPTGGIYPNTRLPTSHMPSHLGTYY
The conditions noted are these: protein: recombinant; tags: N-terminal GST; dsDNA, one strand shown. The gist of the method: as §1

The target of another test is ELF1 (Homo sapiens, UniProt P32519 1-619). The conditions noted are these: protein: recombinant; tags: N-terminal GST; dsDNA, one strand shown. In outline:
as §1

For a further test, the target named is T5, EHF (Homo sapiens, UniProt Q9NZC4 1-300).
T5 sequence: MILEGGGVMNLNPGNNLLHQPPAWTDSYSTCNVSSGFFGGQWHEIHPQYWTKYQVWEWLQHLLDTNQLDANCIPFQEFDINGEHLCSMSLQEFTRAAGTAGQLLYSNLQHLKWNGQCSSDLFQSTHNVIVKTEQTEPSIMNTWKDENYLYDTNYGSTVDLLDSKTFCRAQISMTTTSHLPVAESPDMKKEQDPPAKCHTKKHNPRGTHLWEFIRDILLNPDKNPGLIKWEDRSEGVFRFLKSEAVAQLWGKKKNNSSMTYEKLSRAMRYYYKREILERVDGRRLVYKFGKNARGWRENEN
The conditions noted are these: protein: recombinant; tags: N-terminal GST; dsDNA, one strand shown. In outline: as §1

For the next test, the target named is SPI1 (Homo sapiens, UniProt P17947 1-270). The conditions noted are these: protein: recombinant; tags: N-terminal GST; dsDNA, one strand shown. The gist of the method:
as §1

The next test concerns the target SPIB (Homo sapiens, UniProt Q01892 1-262). The conditions noted are these: protein: recombinant; tags: N-terminal GST; dsDNA, one strand shown. In outline: as §1
The next test has as its target T6, ELK3 (Homo sapiens, UniProt P41970 1-407).
T6 sequence: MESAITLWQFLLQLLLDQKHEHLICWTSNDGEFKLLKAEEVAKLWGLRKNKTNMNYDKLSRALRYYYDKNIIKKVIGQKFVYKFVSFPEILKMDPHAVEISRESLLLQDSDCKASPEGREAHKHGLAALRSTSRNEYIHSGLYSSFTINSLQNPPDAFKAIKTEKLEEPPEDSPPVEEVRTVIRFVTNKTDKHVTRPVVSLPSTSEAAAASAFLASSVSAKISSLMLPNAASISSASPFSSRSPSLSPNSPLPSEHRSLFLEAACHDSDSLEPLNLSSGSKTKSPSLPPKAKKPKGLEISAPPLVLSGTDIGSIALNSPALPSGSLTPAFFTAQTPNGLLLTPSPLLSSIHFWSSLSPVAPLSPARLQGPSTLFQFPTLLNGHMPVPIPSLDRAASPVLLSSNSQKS
The conditions noted are these: protein: recombinant; tags: N-terminal GST; dsDNA, one strand shown. The gist of the method: as §1

The target of the next test is T7, FEV (Homo sapiens, UniProt Q99581 1-238).
T7 sequence: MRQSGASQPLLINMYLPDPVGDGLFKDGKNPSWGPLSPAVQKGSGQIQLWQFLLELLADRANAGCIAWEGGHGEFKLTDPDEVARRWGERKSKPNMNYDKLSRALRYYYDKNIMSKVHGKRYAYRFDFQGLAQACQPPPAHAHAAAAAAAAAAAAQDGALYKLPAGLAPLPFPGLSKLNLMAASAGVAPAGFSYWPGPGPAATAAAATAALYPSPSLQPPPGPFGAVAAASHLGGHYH
The conditions noted are these: protein: recombinant; tags: N-terminal GST; dsDNA, one strand shown. The gist of the method: as §1

The target of a further test is ETV5 (Homo sapiens, UniProt P41161 1-510). The conditions noted are these: protein: recombinant; tags: N-terminal GST; dsDNA, one strand shown. The gist of the method: as §1
Chain of ETV5 (P41161 whole entry): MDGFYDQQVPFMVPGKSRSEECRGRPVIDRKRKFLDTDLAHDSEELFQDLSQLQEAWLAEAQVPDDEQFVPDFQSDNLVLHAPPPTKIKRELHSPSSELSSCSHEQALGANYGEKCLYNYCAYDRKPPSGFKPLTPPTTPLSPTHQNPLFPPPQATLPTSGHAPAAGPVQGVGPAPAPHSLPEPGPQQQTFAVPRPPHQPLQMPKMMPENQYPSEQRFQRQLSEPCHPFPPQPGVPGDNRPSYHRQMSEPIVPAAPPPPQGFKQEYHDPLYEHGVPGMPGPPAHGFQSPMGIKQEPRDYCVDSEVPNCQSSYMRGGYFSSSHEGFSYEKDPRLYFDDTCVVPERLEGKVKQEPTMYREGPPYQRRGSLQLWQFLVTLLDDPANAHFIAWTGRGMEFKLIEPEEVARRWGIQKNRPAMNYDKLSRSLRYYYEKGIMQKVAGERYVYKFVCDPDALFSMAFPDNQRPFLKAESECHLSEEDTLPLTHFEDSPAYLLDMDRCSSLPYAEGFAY
The target of a further test is HSF1 (Homo sapiens, UniProt Q00613 1-529). The conditions noted are these: protein: recombinant; tags: N-terminal GST; chain copies: 3; dsDNA, one strand shown. The gist of the method: as §1
Chain of HSF1 (Q00613 whole entry): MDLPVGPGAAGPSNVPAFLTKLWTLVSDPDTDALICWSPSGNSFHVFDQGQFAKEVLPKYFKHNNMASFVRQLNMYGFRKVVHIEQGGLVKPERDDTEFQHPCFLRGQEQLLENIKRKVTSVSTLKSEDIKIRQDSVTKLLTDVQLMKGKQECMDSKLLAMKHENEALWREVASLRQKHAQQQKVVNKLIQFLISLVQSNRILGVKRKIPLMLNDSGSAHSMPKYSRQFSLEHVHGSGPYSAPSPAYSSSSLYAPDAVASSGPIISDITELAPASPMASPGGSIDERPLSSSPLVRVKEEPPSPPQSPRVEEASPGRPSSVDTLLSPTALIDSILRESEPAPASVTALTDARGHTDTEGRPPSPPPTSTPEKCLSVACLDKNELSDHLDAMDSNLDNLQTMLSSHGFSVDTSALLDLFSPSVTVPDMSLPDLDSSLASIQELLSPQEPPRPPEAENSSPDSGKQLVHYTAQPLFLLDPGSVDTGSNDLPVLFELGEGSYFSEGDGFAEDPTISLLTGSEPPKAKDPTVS
The target of the next test is T8, SPIC (Homo sapiens, UniProt Q8N5J4 1-248).
T8 sequence: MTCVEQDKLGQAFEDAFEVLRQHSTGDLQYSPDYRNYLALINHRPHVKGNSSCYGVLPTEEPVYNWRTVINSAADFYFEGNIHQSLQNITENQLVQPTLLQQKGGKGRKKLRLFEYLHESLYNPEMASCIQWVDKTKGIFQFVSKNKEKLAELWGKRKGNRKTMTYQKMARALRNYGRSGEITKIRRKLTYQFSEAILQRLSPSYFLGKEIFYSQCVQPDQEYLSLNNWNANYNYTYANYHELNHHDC
The conditions noted are these: protein: recombinant; tags: N-terminal GST; dsDNA, one strand shown. The gist of the method:
as §1

The target of another test is ELF4 (Homo sapiens, UniProt Q99607 1-663). The conditions noted are these: protein: recombinant; tags: N-terminal GST; dsDNA, one strand shown. In outline: as §1
Chain of ELF4 (Q99607 whole entry): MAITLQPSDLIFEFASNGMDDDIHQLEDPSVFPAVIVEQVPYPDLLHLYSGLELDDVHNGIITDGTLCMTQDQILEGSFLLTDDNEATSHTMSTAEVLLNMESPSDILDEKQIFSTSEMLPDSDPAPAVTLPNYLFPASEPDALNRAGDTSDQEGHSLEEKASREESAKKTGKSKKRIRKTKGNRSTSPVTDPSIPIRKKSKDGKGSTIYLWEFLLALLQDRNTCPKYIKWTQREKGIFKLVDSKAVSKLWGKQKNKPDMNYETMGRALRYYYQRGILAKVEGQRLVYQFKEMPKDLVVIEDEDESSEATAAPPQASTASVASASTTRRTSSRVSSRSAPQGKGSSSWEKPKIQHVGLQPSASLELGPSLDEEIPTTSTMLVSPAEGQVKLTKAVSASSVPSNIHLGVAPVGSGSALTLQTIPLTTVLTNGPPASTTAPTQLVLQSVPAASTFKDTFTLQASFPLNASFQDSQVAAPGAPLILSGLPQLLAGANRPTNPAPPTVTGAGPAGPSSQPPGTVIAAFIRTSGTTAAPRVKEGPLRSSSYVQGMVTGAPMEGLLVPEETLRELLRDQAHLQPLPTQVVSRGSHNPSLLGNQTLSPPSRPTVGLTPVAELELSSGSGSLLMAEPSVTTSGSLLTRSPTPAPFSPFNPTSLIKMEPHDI
The target of the next test is T9, ELK4 (Homo sapiens, UniProt P28324-2 1-405).
T9 sequence: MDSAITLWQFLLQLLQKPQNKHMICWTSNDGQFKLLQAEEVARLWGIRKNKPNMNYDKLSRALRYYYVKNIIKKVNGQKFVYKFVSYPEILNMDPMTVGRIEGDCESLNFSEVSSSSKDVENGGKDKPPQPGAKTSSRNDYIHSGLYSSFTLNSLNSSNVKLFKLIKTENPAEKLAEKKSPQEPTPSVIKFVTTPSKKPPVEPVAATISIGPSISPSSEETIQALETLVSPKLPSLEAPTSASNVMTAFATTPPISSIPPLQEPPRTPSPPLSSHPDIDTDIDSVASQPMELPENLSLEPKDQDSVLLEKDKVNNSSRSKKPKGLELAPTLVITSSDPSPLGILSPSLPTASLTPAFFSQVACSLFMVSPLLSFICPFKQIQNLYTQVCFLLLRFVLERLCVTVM
The conditions noted are these: protein: recombinant; tags: N-terminal GST; dsDNA, one strand shown. In outline:
as §1

A further test has as its target T10, ETV2 (Homo sapiens, UniProt O00321 1-342).
T10 sequence: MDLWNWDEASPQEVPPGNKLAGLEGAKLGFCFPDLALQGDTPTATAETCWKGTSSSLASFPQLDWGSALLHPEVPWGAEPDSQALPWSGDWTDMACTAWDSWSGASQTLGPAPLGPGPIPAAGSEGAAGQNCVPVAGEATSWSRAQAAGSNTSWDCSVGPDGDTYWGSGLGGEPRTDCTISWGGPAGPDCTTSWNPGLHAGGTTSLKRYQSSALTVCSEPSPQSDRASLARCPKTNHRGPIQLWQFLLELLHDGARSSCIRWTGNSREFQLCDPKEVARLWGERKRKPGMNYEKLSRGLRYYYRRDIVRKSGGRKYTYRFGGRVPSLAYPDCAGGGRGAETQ
The conditions noted are these: protein: recombinant; tags: N-terminal GST; dsDNA, one strand shown. In outline:
as §1

A further test deals with T11, ELF3 (Homo sapiens, UniProt P78545 1-371).
T11 sequence: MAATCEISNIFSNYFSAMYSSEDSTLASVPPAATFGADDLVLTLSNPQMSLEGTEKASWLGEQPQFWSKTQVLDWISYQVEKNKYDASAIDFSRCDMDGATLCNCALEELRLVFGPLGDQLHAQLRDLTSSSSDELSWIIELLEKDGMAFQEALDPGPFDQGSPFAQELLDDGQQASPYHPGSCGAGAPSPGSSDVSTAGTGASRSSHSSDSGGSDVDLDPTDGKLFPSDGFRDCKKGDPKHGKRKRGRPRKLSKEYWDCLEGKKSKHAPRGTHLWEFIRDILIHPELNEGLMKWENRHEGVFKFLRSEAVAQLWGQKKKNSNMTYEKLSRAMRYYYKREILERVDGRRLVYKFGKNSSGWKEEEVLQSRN
The conditions noted are these: protein: recombinant; tags: N-terminal GST; dsDNA, one strand shown. The gist of the method: as §1

A further test concerns the target CRX (Homo sapiens, UniProt O43186 1-299). The conditions noted are these: protein: recombinant; tags: N-terminal GST; dsDNA, one strand shown. In outline: as §1
A further test concerns the target ETV1 (Homo sapiens, UniProt P50549 1-477). The conditions noted are these: protein: recombinant; tags: N-terminal GST; dsDNA, one strand shown. The gist of the method:
as §1

Chain of ETV1 (P50549 whole entry): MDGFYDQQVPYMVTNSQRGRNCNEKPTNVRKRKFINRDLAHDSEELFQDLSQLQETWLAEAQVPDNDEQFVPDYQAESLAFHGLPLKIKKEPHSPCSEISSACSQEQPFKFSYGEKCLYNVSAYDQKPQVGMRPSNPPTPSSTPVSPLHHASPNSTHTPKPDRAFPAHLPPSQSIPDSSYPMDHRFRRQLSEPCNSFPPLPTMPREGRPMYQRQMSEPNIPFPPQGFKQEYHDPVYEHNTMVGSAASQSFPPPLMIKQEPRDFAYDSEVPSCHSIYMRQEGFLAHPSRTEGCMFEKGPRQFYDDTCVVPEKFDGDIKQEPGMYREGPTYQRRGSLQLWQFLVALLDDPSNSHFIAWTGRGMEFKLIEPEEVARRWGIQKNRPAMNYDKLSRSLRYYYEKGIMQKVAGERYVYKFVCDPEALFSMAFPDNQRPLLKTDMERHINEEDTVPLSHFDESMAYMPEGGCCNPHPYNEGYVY
Chain of SPIB (Q01892 whole entry): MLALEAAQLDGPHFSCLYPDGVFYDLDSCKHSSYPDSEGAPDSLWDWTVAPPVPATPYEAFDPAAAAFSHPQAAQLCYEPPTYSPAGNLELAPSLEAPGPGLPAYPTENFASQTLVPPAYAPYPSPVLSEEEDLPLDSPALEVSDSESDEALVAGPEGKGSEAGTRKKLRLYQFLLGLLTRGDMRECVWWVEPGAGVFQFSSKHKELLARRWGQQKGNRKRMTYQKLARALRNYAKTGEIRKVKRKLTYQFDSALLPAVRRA
Chain of ELF1 (P32519 whole entry): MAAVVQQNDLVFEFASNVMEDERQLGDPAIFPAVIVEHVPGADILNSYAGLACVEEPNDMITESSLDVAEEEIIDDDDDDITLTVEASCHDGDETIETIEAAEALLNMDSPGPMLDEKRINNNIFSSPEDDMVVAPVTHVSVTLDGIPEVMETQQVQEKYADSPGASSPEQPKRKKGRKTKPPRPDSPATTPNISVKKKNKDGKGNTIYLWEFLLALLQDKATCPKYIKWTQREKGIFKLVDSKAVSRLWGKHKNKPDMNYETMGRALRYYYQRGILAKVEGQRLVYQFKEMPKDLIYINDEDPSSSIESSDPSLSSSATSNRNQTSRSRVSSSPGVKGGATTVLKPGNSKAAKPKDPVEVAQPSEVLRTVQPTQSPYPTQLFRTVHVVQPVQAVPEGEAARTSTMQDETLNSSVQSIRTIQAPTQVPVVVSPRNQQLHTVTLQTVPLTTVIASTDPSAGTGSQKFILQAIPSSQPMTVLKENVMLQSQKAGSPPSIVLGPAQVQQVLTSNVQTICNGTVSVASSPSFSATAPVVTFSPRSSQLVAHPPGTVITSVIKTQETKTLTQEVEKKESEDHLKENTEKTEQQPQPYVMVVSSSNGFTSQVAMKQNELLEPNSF
Chain of CRX (O43186 whole entry): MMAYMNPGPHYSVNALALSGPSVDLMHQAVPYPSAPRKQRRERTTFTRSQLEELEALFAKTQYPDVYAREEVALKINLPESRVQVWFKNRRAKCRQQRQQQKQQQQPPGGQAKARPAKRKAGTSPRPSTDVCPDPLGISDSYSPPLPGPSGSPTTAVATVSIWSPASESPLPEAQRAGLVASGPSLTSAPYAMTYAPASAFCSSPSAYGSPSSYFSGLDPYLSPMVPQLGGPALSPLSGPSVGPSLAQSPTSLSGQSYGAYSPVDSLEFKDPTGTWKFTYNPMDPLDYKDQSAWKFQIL

With ATTACT, the binding signal is 1.3 fold enrichment (6-mer frequency, TF over GST control) with FLI1; 1.12 fold enrichment (6-mer frequency, TF over GST control) with ELK1; 1.29 fold enrichment (6-mer frequency, TF over GST control) with GABPA; 1.22 fold enrichment (6-mer frequency, TF over GST control) in the test with ERG; 1.28 fold enrichment (6-mer frequency, TF over GST control) with ELF1; 1.27 fold enrichment (6-mer frequency, TF over GST control) with EHF. Moreover, the binding signal with SPI1 is 1.28 fold enrichment (6-mer frequency, TF over GST control); with SPIB, 1.33 fold enrichment (6-mer frequency, TF over GST control); with ELK3, 1.24 fold enrichment (6-mer frequency, TF over GST control); with FEV, 1.27 fold enrichment (6-mer frequency, TF over GST control); in the test with ETV5, 1.23 fold enrichment (6-mer frequency, TF over GST control); in the test with HSF1, 1.66 fold enrichment (6-mer frequency, TF over GST control). Besides, the binding signal with SPIC is 1.38 fold enrichment (6-mer frequency, TF over GST control); with ELF4 it was 1.19 fold enrichment (6-mer frequency, TF over GST control); in the test with ELK4 it was 1.39 fold enrichment (6-mer frequency, TF over GST control); in the test with ETV2 it was 1.48 fold enrichment (6-mer frequency, TF over GST control); in the test with ELF3 it was 1.39 fold enrichment (6-mer frequency, TF over GST control); with CRX, 2.22 fold enrichment (6-mer frequency, TF over GST control). The binding signal with ETV1 was 1.35 fold enrichment (6-mer frequency, TF over GST control).
